# Test results reported in PubChem BioAssay (EPA / NIEHS).
# Results filed as inconclusive are left out. Calls of active or inactive are those of the source. How the source made its calls, unless noted: active means hit-call score of the fitted dose curve at least 0.9, where 1 is the maximum; inactive means score below 0.9.
# How the values were obtained:
# [1] = BSK_4H_Eotaxin3: BioMAP Diversity Plus: 4H Assay for Eotaxin 3 Biomarker Activity (AID 2283000); settings: primary human endothelial cells (HUVEC); actives raise or lower the signal;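 on outcome: CCL26 protein level quantified by ELISA in parallel with SRB cytotoxicity check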
# Method in brief: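 HUVEC, 24 h post-dose, ELISA for Eotaxin-3/CCL26. Gain or loss of signal fitted bidirectionally vs DMSO baseline.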
# [2] = target: human Peroxisome Proliferator-activated Receptor delta (PPARd), PPARD (gene 5467) (UniProt Q03181); assay: ATG_PPARd_TRANS: Attagene TRANS-FACTORIAL HepG2 Assay for human Peroxisome Proliferator-activated Receptor delta (PPARd) (AID 2283002; active means hit-call score of the fitted dose curve at least 0.9, where 1 is the maximum)
# Method in brief: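 HepG2 cells transiently transfected with multiplexed GAL4-UAS reporter units and exogenous chimeric NR-Gal4 proteins; 24 h compound exposure. Reporter mRNA measured by RT-PCR, 6-FAM labelling, HpaI digestion and capillary electrophoresis; gain of signal versus DMSO.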
# [3] = read-out: Intercellular Adhesion Molecule 1 (ICAM1), ICAM1 (gene 3383); assay: BSK_3C_ICAM1: BioMAP Diversity Plus: 3C Assay for Intercellular Adhesion Molecule 1 (ICAM1) Biomarker Activity (AID 2283003); settings: primary human endothelial cells (HUVEC); actives raise or lower the signal
# Method in brief: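 Chemicals are dosed onto primary human umbilical vein endothelium (3C system). After 24 h, ICAM-1 is measured by ELISA, and responses are fitted bidirectionally relative to DMSO.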
# [4] = BSK_3C_Proliferation: Cell Proliferation Assessment in the BioMAP Diversity Plus: 3C Assay (AID 2283006); settings: primary human endothelial cells (HUVEC);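 on AC50: potency may reflect either rise or fall in cell number versus DMSO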
# Method in brief: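 Cells (human umbilical vein endothelial, sub-confluent) receive test chemical; after 48 h they are fixed in 10% trichloroacetic acid, stained with 0.1% SRB and read at 560 nm. Activity is referenced to DMSO, fitting increases and decreases.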
# [5] = target: Peroxisome proliferator-activated receptor gamma (Homo sapiens) (UniProt P37231); assay: ATG_PPARg_TRANS: Attagene TRANS-FACTORIAL HepG2 Assay for human Peroxisome Proliferator-activated Receptor-gamma (PPARg) (AID 2283007; active means hit-call score of the fitted dose curve at least 0.9, where 1 is the maximum)
# Method in brief: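 HepG2 cells transiently transfected with multiplexed GAL4-UAS reporter units and exogenous chimeric NR-Gal4 proteins; reporter mRNA quantified after 24 h compound exposure by RT-PCR, fluorescent labelling, HpaI digestion and capillary electrophoresis; gain-of-signal fitted versus DMSO baseline.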
# [6] = target: Nuclear receptor subfamily 1 group I member 2 (Homo sapiens) (UniProt O75469); assay: ATG_PXR_TRANS: Attagene TRANS-FACTORIAL HepG2 Assay for human Pregnane X Receptor (PXR) (AID 2283008; active means hit-call score of the fitted dose curve at least 0.9, where 1 is the maximum)
# Method in brief: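 Transactivation by exogenous PXR–GAL4 fusion measured as reporter transcript induction after 24 h compound treatment of transfected human HepG2 cells. Read-out via RT-PCR and capillary electrophoresis of labelled fragments, fitted upward relative to DMSO.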
# [7] = target: human Retinoic Acid Receptor gamma (RARg), RARG (gene 5916) (UniProt P13631); assay: ATG_RARg_TRANS: Attagene TRANS-FACTORIAL HepG2 Assay for human Retinoic Acid Receptor gamma (RARg) (AID 2283009; active means hit-call score of the fitted dose curve at least 0.9, where 1 is the maximum)
# Method in brief: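 TRANS format measured activity of exogenous NR-GAL4 fusion (RARg) in transfected HepG2 liver cells after 24 h dosing. Induced reporter RNA was detected by RT-PCR/capillary electrophoresis fluorescence, analysed in the positive direction against DMSO.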
# [8] = target: human RAR-related Orphan Receptor gamma (RORg), RORC (gene 6097) (UniProt P51449); assay: ATG_RORg_TRANS: Attagene TRANS-FACTORIAL HepG2 Assay for human RAR-related Orphan Receptor gamma (RORg) (AID 2283011; active means hit-call score of the fitted dose curve at least 0.9, where 1 is the maximum)
# Method in brief: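 Readout: reporter transcript induction (RT-PCR, fluorescent primer extension, capillary electrophoresis) after 24 h compound exposure of transiently transfected HepG2 cells carrying a RORg-Gal4 chimera and GAL4-UAS reporters; DMSO served as baseline, with increasing signal fitted.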
# [9] = target: Retinoic acid receptor RXR-alpha (Homo sapiens) (UniProt P19793); assay: ATG_RXRa_TRANS: Attagene TRANS-FACTORIAL HepG2 Assay for human Retinoid X Receptor alpha (RXRa) (AID 2283012; active means hit-call score of the fitted dose curve at least 0.9, where 1 is the maximum)
# Method in brief: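 Measures exogenous chimeric NR-GAL4 activity in transfected HepG2 liver cells after 24 h of dosing. Induced reporter mRNA was detected by RT-PCR with capillary electrophoresis, and gain of signal was analysed against DMSO.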
# [10] = target: human Retinoid X Receptor beta (RXRb), RXRB (gene 6257) (UniProt P28702); assay: ATG_RXRb_TRANS: Attagene TRANS-FACTORIAL HepG2 Assay for human Retinoid X Receptor beta (RXRb) (AID 2283013; active means hit-call score of the fitted dose curve at least 0.9, where 1 is the maximum)
# Method in brief: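 Chimeric receptor-Gal4 activity was assessed in transiently transfected human HepG2 cells after 24 h exposure. Transcripts from GAL4-UAS reporters were quantified by fluorescent RT-PCR and capillary electrophoresis, with DMSO as negative control and baseline.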
# [11] = read-out: E-selectin (Homo sapiens) (UniProt P16581); assay: BSK_3C_Eselectin: BioMAP Diversity Plus: 3C Assay for Eselectin Biomarker Activity (AID 2283015); settings: primary human endothelial cells (HUVEC); actives raise or lower the signal;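 on outcome: cell surface E-selectin protein quantified by ELISA 24 h after dosing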
# Method in brief: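 Primary human umbilical vein endothelial cells (3C system) were dosed with chemical and cell-surface E-selectin measured by ELISA 24 h later. Bidirectional curve fitting used DMSO as negative control and baseline.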
# [12] = read-out: Interleukin-1 alpha (IL1a), IL1A (gene 3552); assay: BSK_BE3C_IL1a: BioMAP Diversity Plus: BE3C Assay for Interleukin-1 alpha (IL1a) Biomarker Activity (AID 2283016); settings: primary human bronchial epithelial cells; actives raise or lower the signal
# Method in brief: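 Signal from IL-1a ELISA, taken 24 h after chemical dosing of human bronchial epithelial cells, is compared with DMSO as baseline using bidirectional curve fitting.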
# [13] = read-out: Monocyte Chemoattractant Protein-1 (MCP1), CCL2 (gene 6347); assay: BSK_3C_MCP1: BioMAP Diversity Plus: 3C Assay for Monocyte Chemoattractant Protein-1 (MCP1) Biomarker Activity (AID 2283017); settings: primary human endothelial cells (HUVEC); actives raise or lower the signal
# Method in brief: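 Primary human umbilical vein endothelial cells (3C system) were exposed to test chemical for 24 h, after which MCP-1 was quantified by ELISA. Activity was fitted bidirectionally against DMSO as negative control and baseline.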
# [14] = read-out: Monocyte Chemoattractant Protein-1 (MCP1), CCL2 (gene 6347); assay: BSK_4H_MCP1: BioMAP Diversity Plus: 4H Assay for Monocyte Chemoattractant Protein-1 (MCP1) Biomarker Activity (AID 2283018); settings: primary human endothelial cells (HUVEC); actives raise or lower the signal
# Method in brief: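 Endothelial cells from umbilical vein were treated with test chemical, then after 24 h MCP-1 levels were quantified by ELISA; endpoint values came from bidirectional fitting with DMSO as baseline of activity.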
# [15] = read-out: Human Leukocyte Antigen - DR isotype (HLADR), HLA-DRA (gene 3122); assay: BSK_3C_HLADR: BioMAP Diversity Plus: 3C Assay for Human Leukocyte Antigen - DR isotype (HLADR) Biomarker Activity (AID 2283019); settings: primary human endothelial cells (HUVEC); actives raise or lower the signal;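 on outcome: ELISA of cell-surface HLA-DR on HUVEC 24 h after dosing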
# Method in brief: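 Primary human umbilical vein endothelial cells (3C system) were dosed with compound and cell-surface HLA-DR was quantified by ELISA at 24 h. Activity was fitted bidirectionally against DMSO as negative control and baseline.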
# [16] = target: human Peroxisome Proliferator-activated Receptor alpha (PPARa), PPARA (gene 5465) (UniProt Q07869); assay: ATG_PPARa_TRANS: Attagene TRANS-FACTORIAL HepG2 Assay for human Peroxisome Proliferator-activated Receptor alpha (PPARa) (AID 2283001; active means hit-call score of the fitted dose curve at least 0.9, where 1 is the maximum)
# Method in brief: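 Cells (HepG2) are transfected with multiple reporter transcription units, exposed to chemical for 24 h, then total RNA is reverse-transcribed and amplified. Labelled products are quantified by capillary electrophoresis; induction is referenced to DMSO.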
# [17] = target: human RAR-related Orphan Receptor beta (RORb), RORB (gene 6096) (UniProt Q92753); assay: ATG_RORb_TRANS: Attagene TRANS-FACTORIAL HepG2 Assay for human RAR-related Orphan Receptor beta (RORb) (AID 2283010; active means hit-call score of the fitted dose curve at least 0.9, where 1 is the maximum)
# Method in brief: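 Transfect HepG2 with multiple GAL4-UAS reporter transcription units; dose chemicals for 24 h; isolate RNA, reverse-transcribe and PCR-amplify reporter sequences; label, digest and resolve fragments by capillary electrophoresis; fit increases relative to DMSO.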
# [18] = target: human Retinoic Acid Receptor beta (RARb), RARB (gene 5915) (UniProt P10826); assay: ATG_RARb_TRANS: Attagene TRANS-FACTORIAL HepG2 Assay for human Retinoic Acid Receptor beta (AID 2283004; active means hit-call score of the fitted dose curve at least 0.9, where 1 is the maximum)
# Method in brief: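 HepG2 cells transiently transfected with multiplexed GAL4-UAS reporter units expressing chimeric NR–Gal4 fusions; 24 h compound exposure. Reporter mRNA quantified by RT-PCR, 6-FAM labelling, HpaI digestion and capillary electrophoresis; gain-of-signal fitted against DMSO baseline.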
# [19] = target: Retinoic acid receptor alpha (Homo sapiens) (UniProt P10276); assay: ATG_RARa_TRANS: Attagene TRANS-FACTORIAL HepG2 Assay for human Retinoic Acid Receptor alpha (RARa) (AID 2283005; active means hit-call score of the fitted dose curve at least 0.9, where 1 is the maximum)
# Method in brief: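 HepG2 cells transiently transfected with multiple reporter units expressing chimeric RARα-GAL4 fusion, with GAL4-UAS-driven reporters. After 24 h compound exposure, reporter mRNA induction quantified by RT-PCR and capillary electrophoresis with fluorescent labeling; gain-of-signal fitted relative to DMSO control.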
# [20] = target: human Thyroid Receptor alpha (THRa1), THRA (gene 7067) (UniProt P10827); assay: ATG_THRa1_TRANS: Attagene TRANS-FACTORIAL HepG2 Assay for human Thyroid Receptor alpha (THRa1) (AID 2283014; active means hit-call score of the fitted dose curve at least 0.9, where 1 is the maximum)
# Method in brief: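 HepG2 cells transiently transfected with multiplexed GAL4-UAS reporter units for exogenous chimeric THRa1-Gal4; reporter mRNA measured 24 h after dosing by RT-PCR, 6-FAM labelling, HpaI digestion and capillary electrophoresis. Gain-of-signal fitted versus DMSO baseline.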
# Sequence of E-selectin (Homo sapiens) (P16581 whole entry, looked up): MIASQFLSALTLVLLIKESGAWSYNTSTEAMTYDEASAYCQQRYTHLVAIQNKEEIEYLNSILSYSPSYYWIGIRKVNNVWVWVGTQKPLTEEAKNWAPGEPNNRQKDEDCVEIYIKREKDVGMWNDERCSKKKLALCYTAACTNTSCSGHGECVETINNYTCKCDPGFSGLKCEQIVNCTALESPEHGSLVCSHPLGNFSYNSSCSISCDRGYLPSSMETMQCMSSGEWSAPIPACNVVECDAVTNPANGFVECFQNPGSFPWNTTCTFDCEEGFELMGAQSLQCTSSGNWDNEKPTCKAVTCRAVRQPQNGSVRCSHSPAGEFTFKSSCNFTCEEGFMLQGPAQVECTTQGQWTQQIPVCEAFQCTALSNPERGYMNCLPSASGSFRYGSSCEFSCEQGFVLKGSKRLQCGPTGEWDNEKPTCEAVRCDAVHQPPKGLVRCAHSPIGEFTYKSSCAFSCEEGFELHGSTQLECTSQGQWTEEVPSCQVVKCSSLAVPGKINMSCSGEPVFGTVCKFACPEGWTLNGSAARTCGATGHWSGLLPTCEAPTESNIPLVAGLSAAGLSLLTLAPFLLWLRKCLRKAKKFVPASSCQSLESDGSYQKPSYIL
# Sequence of human Retinoid X Receptor beta (RXRb), RXRB (gene 6257) (P28702 whole entry, looked up, the tested form may be a part): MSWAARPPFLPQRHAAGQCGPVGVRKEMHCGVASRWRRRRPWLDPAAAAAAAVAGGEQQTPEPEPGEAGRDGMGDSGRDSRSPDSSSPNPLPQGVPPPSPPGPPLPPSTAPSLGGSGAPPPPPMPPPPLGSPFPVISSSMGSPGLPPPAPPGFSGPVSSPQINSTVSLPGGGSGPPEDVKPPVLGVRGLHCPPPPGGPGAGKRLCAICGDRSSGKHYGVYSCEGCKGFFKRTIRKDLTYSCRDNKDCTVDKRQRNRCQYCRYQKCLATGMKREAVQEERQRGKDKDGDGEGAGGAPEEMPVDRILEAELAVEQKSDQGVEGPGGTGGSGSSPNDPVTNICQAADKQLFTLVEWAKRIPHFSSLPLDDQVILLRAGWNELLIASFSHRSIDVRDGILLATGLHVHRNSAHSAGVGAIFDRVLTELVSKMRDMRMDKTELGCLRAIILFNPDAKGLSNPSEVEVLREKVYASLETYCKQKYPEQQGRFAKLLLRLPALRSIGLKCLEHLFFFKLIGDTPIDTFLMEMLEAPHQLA
# Sequence of Retinoic acid receptor RXR-alpha (Homo sapiens) (P19793 whole entry, looked up, the tested form may be a part): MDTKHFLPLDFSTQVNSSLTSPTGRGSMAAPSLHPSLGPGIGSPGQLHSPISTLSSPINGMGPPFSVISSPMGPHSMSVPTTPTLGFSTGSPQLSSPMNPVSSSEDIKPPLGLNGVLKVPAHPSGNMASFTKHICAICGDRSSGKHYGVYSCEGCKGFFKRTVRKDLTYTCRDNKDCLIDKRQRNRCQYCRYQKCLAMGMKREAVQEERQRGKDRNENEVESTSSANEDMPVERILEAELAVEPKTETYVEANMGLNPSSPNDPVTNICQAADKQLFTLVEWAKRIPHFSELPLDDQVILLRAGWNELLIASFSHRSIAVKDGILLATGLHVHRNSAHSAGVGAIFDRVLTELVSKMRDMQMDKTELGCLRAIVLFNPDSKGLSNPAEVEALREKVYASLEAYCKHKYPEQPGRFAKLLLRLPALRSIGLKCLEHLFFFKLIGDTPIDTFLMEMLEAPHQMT
# Sequence of Nuclear receptor subfamily 1 group I member 2 (Homo sapiens) (O75469 whole entry, looked up, the tested form may be a part): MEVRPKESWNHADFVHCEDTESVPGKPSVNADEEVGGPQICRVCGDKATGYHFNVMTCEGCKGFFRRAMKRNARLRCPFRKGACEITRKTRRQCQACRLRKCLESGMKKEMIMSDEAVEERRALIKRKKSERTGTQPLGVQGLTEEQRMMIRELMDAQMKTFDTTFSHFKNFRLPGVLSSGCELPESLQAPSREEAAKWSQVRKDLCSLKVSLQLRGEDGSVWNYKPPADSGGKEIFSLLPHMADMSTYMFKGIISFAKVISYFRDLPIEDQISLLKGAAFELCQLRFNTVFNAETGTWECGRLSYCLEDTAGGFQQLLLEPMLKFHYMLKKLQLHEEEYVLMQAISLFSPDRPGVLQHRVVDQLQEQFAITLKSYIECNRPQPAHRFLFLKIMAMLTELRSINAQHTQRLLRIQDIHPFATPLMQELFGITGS
# Sequence of human Peroxisome Proliferator-activated Receptor alpha (PPARa), PPARA (gene 5465) (Q07869 whole entry, looked up): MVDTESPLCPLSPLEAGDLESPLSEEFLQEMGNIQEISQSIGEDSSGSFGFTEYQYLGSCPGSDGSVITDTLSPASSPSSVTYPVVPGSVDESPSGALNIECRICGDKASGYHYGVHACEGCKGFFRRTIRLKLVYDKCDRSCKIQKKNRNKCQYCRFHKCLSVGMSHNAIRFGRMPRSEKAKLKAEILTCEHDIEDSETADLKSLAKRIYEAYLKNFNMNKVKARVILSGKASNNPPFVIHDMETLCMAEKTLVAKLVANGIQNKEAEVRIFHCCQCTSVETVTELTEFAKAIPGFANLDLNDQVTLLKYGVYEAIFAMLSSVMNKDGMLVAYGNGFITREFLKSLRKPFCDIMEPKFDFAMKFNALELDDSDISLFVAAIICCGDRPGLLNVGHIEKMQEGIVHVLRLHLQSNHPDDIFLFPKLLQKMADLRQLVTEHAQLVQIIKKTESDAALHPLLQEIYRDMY
# Sequence of Peroxisome proliferator-activated receptor gamma (Homo sapiens) (P37231 whole entry, looked up, the tested form may be a part): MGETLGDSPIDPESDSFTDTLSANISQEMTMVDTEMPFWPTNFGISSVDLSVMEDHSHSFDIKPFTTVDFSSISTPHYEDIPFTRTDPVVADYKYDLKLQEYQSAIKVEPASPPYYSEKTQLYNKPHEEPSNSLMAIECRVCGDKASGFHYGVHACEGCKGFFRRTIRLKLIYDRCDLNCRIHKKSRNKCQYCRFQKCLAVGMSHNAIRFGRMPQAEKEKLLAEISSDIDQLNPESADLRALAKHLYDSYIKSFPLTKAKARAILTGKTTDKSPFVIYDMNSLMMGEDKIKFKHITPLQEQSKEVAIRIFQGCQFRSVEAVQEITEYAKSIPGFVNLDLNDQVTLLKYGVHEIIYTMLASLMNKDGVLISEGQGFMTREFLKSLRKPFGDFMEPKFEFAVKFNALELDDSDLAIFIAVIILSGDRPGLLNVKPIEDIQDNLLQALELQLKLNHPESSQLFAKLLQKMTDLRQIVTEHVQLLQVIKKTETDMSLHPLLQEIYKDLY
# Sequence of human RAR-related Orphan Receptor gamma (RORg), RORC (gene 6097) (P51449 whole entry, looked up, the tested form may be a part): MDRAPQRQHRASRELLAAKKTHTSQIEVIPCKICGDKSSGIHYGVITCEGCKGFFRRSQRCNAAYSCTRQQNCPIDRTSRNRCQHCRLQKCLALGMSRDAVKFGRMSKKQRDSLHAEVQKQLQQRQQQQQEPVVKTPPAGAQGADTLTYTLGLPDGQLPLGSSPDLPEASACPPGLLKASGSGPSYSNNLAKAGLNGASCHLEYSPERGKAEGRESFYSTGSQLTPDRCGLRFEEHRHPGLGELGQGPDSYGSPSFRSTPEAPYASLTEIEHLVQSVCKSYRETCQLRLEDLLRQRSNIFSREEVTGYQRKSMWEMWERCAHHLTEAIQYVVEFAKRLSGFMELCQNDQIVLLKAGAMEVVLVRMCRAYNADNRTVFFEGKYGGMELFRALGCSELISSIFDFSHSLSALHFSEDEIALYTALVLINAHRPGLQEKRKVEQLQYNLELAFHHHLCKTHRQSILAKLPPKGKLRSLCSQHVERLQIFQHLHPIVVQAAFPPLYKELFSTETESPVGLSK
# Sequence of human Peroxisome Proliferator-activated Receptor delta (PPARd), PPARD (gene 5467) (Q03181 whole entry, looked up, the tested form may be a part): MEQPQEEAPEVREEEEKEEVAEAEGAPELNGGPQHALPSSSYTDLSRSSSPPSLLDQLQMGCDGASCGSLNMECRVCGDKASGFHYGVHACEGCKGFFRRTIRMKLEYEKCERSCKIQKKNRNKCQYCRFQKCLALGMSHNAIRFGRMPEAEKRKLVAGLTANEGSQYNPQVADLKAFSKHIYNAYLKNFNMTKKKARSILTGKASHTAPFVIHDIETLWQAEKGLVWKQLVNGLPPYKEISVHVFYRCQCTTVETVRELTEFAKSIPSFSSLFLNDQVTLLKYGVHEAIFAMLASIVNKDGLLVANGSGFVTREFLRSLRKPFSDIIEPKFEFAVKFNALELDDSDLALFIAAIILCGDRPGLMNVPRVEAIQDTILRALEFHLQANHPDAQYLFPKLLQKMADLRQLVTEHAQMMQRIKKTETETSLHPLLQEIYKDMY
# Sequence of human RAR-related Orphan Receptor beta (RORb), RORB (gene 6096) (Q92753 whole entry, looked up, the tested form may be a part): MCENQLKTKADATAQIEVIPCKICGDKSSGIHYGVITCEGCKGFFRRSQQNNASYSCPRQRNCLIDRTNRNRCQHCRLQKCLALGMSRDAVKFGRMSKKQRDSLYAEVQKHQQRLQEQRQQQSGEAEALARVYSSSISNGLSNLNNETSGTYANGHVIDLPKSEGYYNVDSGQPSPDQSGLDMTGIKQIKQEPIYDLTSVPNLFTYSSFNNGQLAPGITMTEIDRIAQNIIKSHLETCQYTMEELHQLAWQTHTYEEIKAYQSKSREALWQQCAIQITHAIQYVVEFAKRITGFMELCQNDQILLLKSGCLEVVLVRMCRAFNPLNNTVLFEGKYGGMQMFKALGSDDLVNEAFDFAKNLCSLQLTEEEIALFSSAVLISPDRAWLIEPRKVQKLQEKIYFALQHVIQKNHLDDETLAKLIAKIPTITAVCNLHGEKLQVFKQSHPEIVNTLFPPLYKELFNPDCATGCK
# Sequence of human Thyroid Receptor alpha (THRa1), THRA (gene 7067) (P10827 whole entry, looked up, the tested form may be a part): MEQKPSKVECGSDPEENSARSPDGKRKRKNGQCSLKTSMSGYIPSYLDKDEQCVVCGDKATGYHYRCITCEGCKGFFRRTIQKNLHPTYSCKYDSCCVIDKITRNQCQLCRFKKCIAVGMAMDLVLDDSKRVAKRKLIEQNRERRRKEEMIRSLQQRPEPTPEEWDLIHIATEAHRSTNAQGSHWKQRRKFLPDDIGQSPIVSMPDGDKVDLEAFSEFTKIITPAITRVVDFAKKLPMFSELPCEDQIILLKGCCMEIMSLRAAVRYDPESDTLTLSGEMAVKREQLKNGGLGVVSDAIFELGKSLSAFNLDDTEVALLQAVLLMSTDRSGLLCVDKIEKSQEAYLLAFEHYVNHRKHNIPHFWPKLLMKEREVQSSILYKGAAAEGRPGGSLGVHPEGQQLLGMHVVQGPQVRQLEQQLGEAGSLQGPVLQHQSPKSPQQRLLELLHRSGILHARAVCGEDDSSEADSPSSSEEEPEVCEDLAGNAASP
smiles,measurement,setting,value
CCCCCCCCCC(=O)OCC,AC50,[1],34.3 µM (active)
same,outcome,[2],inactive
same,AC50,[3],35.1 µM (active)
same,AC50,[4],20 µM (active)
same,AC50,[5],84.8 µM (active)
same,outcome,[6],inactive
same,outcome,[7],inactive
same,outcome,[8],inactive
same,outcome,[9],inactive
same,AC50,[10],100 µM (active)
same,AC50,[11],15.2 µM (active)
same,AC50,[12],20 µM (active)
same,AC50,[13],32 µM (active)
same,AC50,[14],29.7 µM (active)
same,AC50,[15],14.4 µM (active)
CCCCCCCCCCCCS,AC50,[1],28 µM (active)
same,outcome,[16],inactive
same,AC50,[3],29.8 µM (active)
same,AC50,[4],14.4 µM (active)
same,outcome,[5],inactive
same,outcome,[6],inactive
same,outcome,[17],inactive
same,outcome,[8],inactive
same,outcome,[9],inactive
same,outcome,[10],inactive
same,AC50,[11],20 µM (active)
same,outcome,[12],inactive
same,AC50,[13],29.5 µM (active)
same,AC50,[14],23.8 µM (active)
same,AC50,[15],20 µM (active)
CCn1cc(C(=O)O)c(=O)c2ccc(C)nc21,outcome,[1],inactive
same,outcome,[3],inactive
same,outcome,[18],inactive
same,outcome,[4],inactive
same,outcome,[5],inactive
same,outcome,[6],inactive
same,outcome,[17],inactive
same,outcome,[9],inactive
same,outcome,[11],inactive
same,outcome,[12],inactive
same,outcome,[13],inactive
same,outcome,[14],inactive
same,outcome,[15],inactive
CC(C)(C)c1cccc(O)c1,outcome,[1],inactive
same,outcome,[2],inactive
same,outcome,[3],inactive
same,outcome,[19],inactive
same,outcome,[4],inactive
same,outcome,[5],inactive
same,AC50,[6],27.2 µM (active)
same,outcome,[7],inactive
same,outcome,[9],inactive
same,AC50,[10],66.4 µM (active)
same,outcome,[11],inactive
same,outcome,[12],inactive
same,outcome,[13],inactive
same,outcome,[14],inactive
same,outcome,[15],inactive
CC(=O)OCC=C(C)CCC=C(C)CCC=C(C)C,outcome,[1],inactive
same,outcome,[16],inactive
same,outcome,[3],inactive
same,outcome,[4],inactive
same,AC50,[5],18.9 µM (active)
same,outcome,[17],inactive
same,outcome,[9],inactive
same,AC50,[10],9.14 µM (active)
same,outcome,[20],inactive
same,outcome,[11],inactive
same,outcome,[12],inactive
same,outcome,[13],inactive
same,AC50,[14],3.97 µM (active)
same,outcome,[15],inactive
C=C(C)C(=O)OCCC(F)(F)C(F)(F)C(F)(F)C(F)(F)C(F)(F)C(F)(F)C(F)(F)C(F)(F)F,outcome,[1],inactive
same,outcome,[3],inactive
same,outcome,[4],inactive
same,outcome,[11],inactive
same,outcome,[12],inactive
same,outcome,[13],inactive
same,outcome,[14],inactive
same,outcome,[15],inactive
ClCCOCCOCCCl,outcome,[16],inactive
same,outcome,[2],inactive
same,outcome,[18],inactive
same,outcome,[19],inactive
same,outcome,[5],inactive
same,outcome,[17],inactive
same,outcome,[8],inactive
same,outcome,[9],inactive
same,outcome,[10],inactive
same,outcome,[20],inactive
O=C(O)C1=NN(c2ccc(S(=O)(=O)O)cc2)C(=O)C1,outcome,[16],inactive
same,outcome,[2],inactive
same,outcome,[5],inactive
CCC(C)(CCCC(C)C)OC(C)=O (stereo not drawn),outcome,[16],inactive
same,outcome,[2],inactive
same,outcome,[5],inactive
same,outcome,[6],inactive
same,outcome,[17],inactive
same,outcome,[9],inactive
same,AC50,[10],64.8 µM (active)
NNC(=O)OCc1ccccc1,outcome,[16],inactive
same,outcome,[2],inactive
same,outcome,[5],inactive
same,outcome,[6],inactive
same,outcome,[17],inactive
same,outcome,[8],inactive
same,outcome,[9],inactive
same,outcome,[10],inactive
